In PubChem BioAssay:
Records with an inconclusive call do not appear. For some of these results: Measured potencies and affinities stand elsewhere. The source made the active and inactive calls. Unless noted, the rule behind the calls is not given here.

Tests used:
[1] = stimulators of insulin release from INS-1E, primary screen, cell-based, 5 mM glucose, NPC library (AID 1117329;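 active = compound raises insulin release from rat beta cells at 5 mM glucose, no numeric limit stated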); conditions: rat INS-1E insulin secretion, at 10 µM, stronger effect = higher value
[2] = growth inhibition of GSK3B-pretreated HCT116 cells – cell-based, CellTiter-Glo, 0.2 to 20 µM (AID 1117336;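 active = compounds lowering colon cancer cell viability after pretreatment blocking the GSK3B kinase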); conditions: HCT116 viability after GSK3B inhibitor, at 20 µM, stronger effect = higher value
[3] = inhibition of endothelial tube formation, primary screen, imaging, VEGF stimulated, CD31 staining, tube area, NPC library (AID 1117340;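 active = compound that reduces growth-factor-driven endothelial tube area in a mixed cell culture, no cutoff stated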); conditions: VEGF-stimulated ADSC/ECFC co-culture, at 10 µM, stronger effect = higher value
[4] = glucagon-like peptide 1 release enhancers, primary assay, NCI-H716 cell line, NPC library (AID 1117341;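 active = compound raises GLP1 secretion from the human gut endocrine cells, with no numeric limit stated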); conditions: NCI-H716 cells, at 10 µM, stronger effect = higher value
[5] = HCT116 colon cancer cell growth inhibition, primary screen, CellTiter-Glo luminescence, NPC library (AID 1117342;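 active = compounds that lower survival of HCT116 colon cancer cells in the luminescence readout, no numeric limit stated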); conditions: at 20 µM (top of the series)
[6] = CellTiter-Glo luminescent readout of SW480 viability loss, NPC library primary (AID 1117343;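 active = compounds that lower viability of the colon cancer cells in the luminescence readout, with no numeric limit stated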); conditions: CellTiter-Glo luminescence; at 20 µM (top of the series)
[7] = decreased DLD-1 cellular survival, CellTiter-Glo luminescent readout, NPC compound collection, primary HTS (AID 1117346;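 active = compounds that lower survival of DLD-1 colon cancer cells in the luminescence readout, no cutoff given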); conditions: DLD-1 viability, CellTiter-Glo luminescence; at 20 µM (top of the series)
[8] = target: Calcium-dependent protein kinase 1 (Plasmodium falciparum (isolate 3D7)) (UniProt P62344); experiment: PfCDPK1 kinase inhibitors, biochemical, TCAMS library (AID 1159585; cut-off not given, nearly all actives have IC50 up to about 0.98 µM;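 note: inhibitors leave more ATP so luminescence rises with inhibition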); conditions: recombinant PfCDPK1, Kinase-Glo ATP depletion luminescence
Sequence of Calcium-dependent protein kinase 1 (Plasmodium falciparum (isolate 3D7)) (P62344 whole entry, looked up): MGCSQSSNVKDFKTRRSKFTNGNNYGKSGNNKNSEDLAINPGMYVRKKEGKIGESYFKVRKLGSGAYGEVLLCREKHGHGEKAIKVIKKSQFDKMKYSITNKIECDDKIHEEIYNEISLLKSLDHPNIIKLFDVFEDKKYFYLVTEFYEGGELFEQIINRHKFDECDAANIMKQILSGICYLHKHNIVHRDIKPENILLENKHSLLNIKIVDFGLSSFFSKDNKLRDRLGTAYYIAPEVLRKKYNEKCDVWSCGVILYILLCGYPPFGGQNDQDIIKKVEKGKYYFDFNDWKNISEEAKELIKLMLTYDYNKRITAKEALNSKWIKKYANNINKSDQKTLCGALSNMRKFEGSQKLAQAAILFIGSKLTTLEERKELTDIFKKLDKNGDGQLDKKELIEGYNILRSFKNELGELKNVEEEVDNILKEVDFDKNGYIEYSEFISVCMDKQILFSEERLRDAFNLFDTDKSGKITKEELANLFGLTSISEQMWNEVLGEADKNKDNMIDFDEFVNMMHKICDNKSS

[9] = target: Plasmodium falciparum protein kinase 6 (PK6, PF3D7_1337100) (UniProt Q8IDW1); experiment: PfPK6 kinase inhibitors, biochemical, TCAMS library (AID 1159586); conditions: recombinant PfPK6, Kinase-Glo ATP depletion luminescence
Sequence of Plasmodium falciparum protein kinase 6 (PK6, PF3D7_1337100) (Q8IDW1 1-305): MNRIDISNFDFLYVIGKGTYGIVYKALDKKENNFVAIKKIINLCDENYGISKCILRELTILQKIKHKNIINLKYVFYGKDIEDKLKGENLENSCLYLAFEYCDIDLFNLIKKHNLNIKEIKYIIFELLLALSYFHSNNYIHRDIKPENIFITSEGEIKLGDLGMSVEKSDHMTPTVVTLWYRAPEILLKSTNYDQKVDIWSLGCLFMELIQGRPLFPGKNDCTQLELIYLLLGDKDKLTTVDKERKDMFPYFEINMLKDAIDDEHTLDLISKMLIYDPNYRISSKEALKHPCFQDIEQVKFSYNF

[10] = target: Protein kinase 7 (PK7), Plasmodium falciparum 3D7 (PF3D7_0213400) (UniProt Q7YTF7); experiment: inhibition of Plasmodium PK7 catalytic activity – biochemical, TCAMS antimalarial set, Kinase-Glo luminescence (AID 1159587); conditions: recombinant PfPK7, Kinase-Glo ATP depletion luminescence
Sequence of Protein kinase 7 (PK7), Plasmodium falciparum 3D7 (PF3D7_0213400) (Q7YTF7 1-343): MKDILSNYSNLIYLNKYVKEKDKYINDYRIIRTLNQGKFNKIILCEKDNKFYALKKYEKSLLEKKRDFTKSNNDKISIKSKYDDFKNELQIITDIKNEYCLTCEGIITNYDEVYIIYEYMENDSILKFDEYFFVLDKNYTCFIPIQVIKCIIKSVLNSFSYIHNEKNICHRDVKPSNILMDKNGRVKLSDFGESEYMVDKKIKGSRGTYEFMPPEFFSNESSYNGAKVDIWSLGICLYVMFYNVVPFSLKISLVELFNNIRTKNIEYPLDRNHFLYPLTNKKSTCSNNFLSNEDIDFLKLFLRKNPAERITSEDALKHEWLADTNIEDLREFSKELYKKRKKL

[11] = target: Calcium-dependent protein kinase 4 (Plasmodium falciparum (isolate 3D7)) (UniProt Q8IBS5); experiment: PfCDPK4 kinase inhibitors, biochemical, TCAMS library (AID 1159588; cut-off not given, nearly all actives have IC50 up to about 0.91 µM); conditions: recombinant PfCDPK4, Kinase-Glo ATP depletion luminescence
Sequence of Calcium-dependent protein kinase 4 (Plasmodium falciparum (isolate 3D7)) (Q8IBS5 whole entry, looked up): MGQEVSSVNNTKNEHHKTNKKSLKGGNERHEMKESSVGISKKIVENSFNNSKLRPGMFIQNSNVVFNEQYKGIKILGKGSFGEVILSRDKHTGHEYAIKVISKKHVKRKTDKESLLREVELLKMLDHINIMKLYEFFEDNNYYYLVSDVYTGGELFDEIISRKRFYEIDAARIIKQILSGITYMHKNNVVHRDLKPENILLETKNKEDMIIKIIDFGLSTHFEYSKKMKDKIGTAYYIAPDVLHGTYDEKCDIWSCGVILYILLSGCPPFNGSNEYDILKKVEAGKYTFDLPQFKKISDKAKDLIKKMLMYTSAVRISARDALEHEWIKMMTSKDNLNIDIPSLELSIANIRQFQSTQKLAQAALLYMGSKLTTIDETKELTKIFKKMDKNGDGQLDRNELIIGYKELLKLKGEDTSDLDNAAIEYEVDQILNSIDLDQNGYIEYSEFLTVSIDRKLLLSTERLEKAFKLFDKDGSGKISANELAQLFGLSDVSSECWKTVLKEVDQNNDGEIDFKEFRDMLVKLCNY

[12] = modulation of C. elegans fzo-1 (AID 1259413);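 note: fzo-1 mutant C. elegans worms in liquid wells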; conditions: C. elegans fzo-1 modulator screen, mean read-out; stronger effect = higher value
[13] = target: 6-phosphogluconate dehydrogenase, decarboxylating (Homo sapiens) (UniProt P52209); experiment: 6PGD enzyme inhibitors, primary screen, biochemical, human, recombinant enzyme, NADPH absorbance (AID 1159550;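 active = at least 20% inhibition of 6-phosphogluconate dehydrogenase activity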); conditions: recombinant 6PGD, NADPH absorbance 341 nm; at 10 µM; stronger effect = higher value
Sequence of 6-phosphogluconate dehydrogenase, decarboxylating (Homo sapiens) (P52209 whole entry, looked up): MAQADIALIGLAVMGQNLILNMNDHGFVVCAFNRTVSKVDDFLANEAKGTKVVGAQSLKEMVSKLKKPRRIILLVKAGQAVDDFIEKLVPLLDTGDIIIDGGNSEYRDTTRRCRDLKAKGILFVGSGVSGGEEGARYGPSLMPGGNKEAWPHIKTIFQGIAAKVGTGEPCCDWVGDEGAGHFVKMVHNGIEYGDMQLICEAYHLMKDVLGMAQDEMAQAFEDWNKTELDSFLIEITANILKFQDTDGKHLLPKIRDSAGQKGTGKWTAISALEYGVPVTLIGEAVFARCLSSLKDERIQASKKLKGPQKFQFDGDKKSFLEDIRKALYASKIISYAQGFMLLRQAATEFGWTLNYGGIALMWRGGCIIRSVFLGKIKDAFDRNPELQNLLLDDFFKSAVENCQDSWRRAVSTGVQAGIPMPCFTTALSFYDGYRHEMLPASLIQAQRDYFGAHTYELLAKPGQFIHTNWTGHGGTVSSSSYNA

[14] = growth inhibition of DIPG glioma cells, dose response, cell-based, SU-DIPG-XVII, MIPE5.0, CellTiter-Glo, qHTS (AID 1347060; cut-off not given, nearly all actives have AC50 up to about 26 µM;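 for AC50: cells exposed to compound for 48 hours before viability readout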); conditions: SU-DIPG-XVII viability, CellTiter-Glo ATP luminescence
[15] = growth inhibition of DIPG glioma cells, dose response, cell-based, SU-DIPG-XIII, MIPE4.0, CellTiter-Glo, qHTS (AID 1347061; cut-off not given, nearly all actives have AC50 up to about 37 µM;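 note: cells exposed to compound for 48 hours before readout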); conditions: SU-DIPG-XIII viability, CellTiter-Glo ATP luminescence
[16] = growth inhibition of DIPG glioma cells, dose response, cell-based, SU-DIPG-XIII, MIPE5.0, CellTiter-Glo, qHTS (AID 1347064; cut-off not given, nearly all actives have AC50 up to about 23 µM); conditions: SU-DIPG-XIII viability, CellTiter-Glo ATP luminescence
[17] = growth inhibition of DIPG glioma cells, dose response, cell-based, JHH-DIPG-1, MIPE4.0, CellTiter-Glo, qHTS (AID 1347062; cut-off not given, nearly all actives have AC50 up to about 27 µM;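 for AC50: cells exposed to compound for two days before readout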); conditions: JHH-DIPG-1 viability, CellTiter-Glo ATP luminescence
[18] = growth inhibition of DIPG glioma cells, dose response, cell-based, SU-DIPG-IV, MIPE4.0, CellTiter-Glo, qHTS (AID 1347063; cut-off not given, nearly all actives have AC50 up to about 30 µM;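 note: compound exposure lasted 48 hours before the viability readout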); conditions: SU-DIPG-IV viability, CellTiter-Glo ATP luminescence
[19] = differential killing of epithelial or mesenchymal cells, primary screen, imaging, PC-3E GFP, TEM4-18 mCherry, co-culture (AID 1345086;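 active = compounds killing one labelled cell type while sparing the other, by normalised counts and ratio limits, not self-fluorescent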;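 for all read-outs here: cells exposed to compound for 72 h before imaging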;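 for red/green cell ratio (normalised): normalised mesenchymal count divided by normalised epithelial count so high means epithelial killing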); conditions: imaging cell counts, at 1 µM; for red/green cell ratio (normalised): actives lie on both sides, counts scaled to control wells, 1 = unselective
[20] = tested on: Aerobactin synthetase IucA (Klebsiella pneumoniae); experiment: IucA aerobactin synthetase inhibitors, biochemical, Tocris library, absorbance (AID 1345561); conditions: purified IucA enzyme assay, absorbance (OD) read-out; stronger effect = lower value;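 tested at 8 µM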;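 note: 100% = enzyme without compound and 0% = no enzyme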
[21] = measured here: epithelial PC-3E GFP cell survival
[22] = measured here: mesenchymal TEM4-18 mCherry cell survival

CCN(CC)Cc1cc(Nc2ccnc3cc(Cl)ccc23)ccc1O
inactive: insulin secretion stimulation [1] 9.6% | tube area decrease [3] 39.9% | GLP1 secretion stimulation [4] -1.3% | viability decrease (inhibition) [7] 44.8% | outcome [8] | outcome [9] | outcome [10] | outcome [11]
active: viability decrease [2] 82% | inhibition of viability [5] 83.2% | viability decrease (inhibition) [6] 87.3%

CO[C@H]1C=CO[C@@]2(C)Oc3c(C)c(O)c4c(O)c(c(/C=N/N5CCN(C)CC5)c(O)c4c3C2=O)NC(=O)/C(C)=C\C=C[C@H](C)[C@H](O)[C@@H](C)[C@@H](O)[C@@H](C)[C@H](OC(C)=O)[C@@H]1C
inactive: insulin secretion stimulation [1] 1.4% | GLP1 secretion stimulation [4] -1.8% | mean signal [12] 243
active: viability decrease [2] 67.8% | tube area decrease [3] 48.6% | inhibition of viability [5] 67.5% | viability decrease (inhibition) [6] 87.1% | viability decrease (inhibition) [7] 65.6%

NC(=O)c1ncn([C@@H]2O[C@H](CO)[C@@H](O)[C@H]2O)c1O
inactive: insulin secretion stimulation [1] -2.6% | viability decrease [2] -1.75% | tube area decrease [3] 3.8% | GLP1 secretion stimulation [4] 2.6% | inhibition of viability [5] -13.1% | viability decrease (inhibition) [6] 2.7% | viability decrease (inhibition) [7] 4.7% | inhibition [13] 1.32% | outcome [14] | outcome [15] | outcome [16]

CC(=O)O[C@]1(C(C)=O)CC[C@H]2[C@@H]3C=C(Cl)C4=CC(=O)[C@@H]5C[C@@H]5[C@]4(C)[C@H]3CC[C@@]21C
inactive: insulin secretion stimulation [1] -1.4% | viability decrease [2] 16% | tube area decrease [3] 10.1% | GLP1 secretion stimulation [4] 1.2% | inhibition of viability [5] 29.2% | viability decrease (inhibition) [6] 48.9% | viability decrease (inhibition) [7] -4.3% | inhibition [13] -7.53%
active: AC50 [14] 23.5 µM | AC50 [17] 23.5 µM | AC50 [18] 9.35 µM

Cc1cc(C(C)(C)C)cc(C)c1CC1=NCCN1
1.24: normalised cell number [19, 22]
inactive: insulin secretion stimulation [1] 0.2% | viability decrease [2] -61.3% | tube area decrease [3] 5.9% | GLP1 secretion stimulation [4] 4.3% | inhibition of viability [5] 18.3% | viability decrease (inhibition) [6] 2.6% | viability decrease (inhibition) [7] 14.6% | inhibition [13] -1.59% | red/green cell ratio (normalised) [19] 1.16 | outcome [16]
1.07: normalised cell number [19, 21]

CNCC(O)c1ccc(O)c(O)c1 (centres undefined)
active: viability decrease [2] 58.5% | viability decrease (inhibition) [6] 58.9%
inactive: insulin secretion stimulation [1] 5.7% | tube area decrease [3] -33.6% | GLP1 secretion stimulation [4] 2.7% | inhibition of viability [5] 29% | viability decrease (inhibition) [7] 17.7% | mean signal [12] 245

Cc1[nH]cnc1CN1CCc2c(c3ccccc3n2C)C1=O
inactive: insulin secretion stimulation [1] 0.5% | viability decrease [2] 10.2% | tube area decrease [3] 19.5% | GLP1 secretion stimulation [4] 5.1% | inhibition of viability [5] -1.8% | viability decrease (inhibition) [6] 42.2% | viability decrease (inhibition) [7] 23.8% | mean signal [12] 241

CC1=C(C(=O)O)N2C(=O)[C@@H](NC(=O)[C@H](N)C3=CCC=CC3)[C@H]2SC1
inactive: insulin secretion stimulation [1] 0.35% | viability decrease [2] 47.6% | tube area decrease [3] 0.9% | GLP1 secretion stimulation [4] 1.6% | inhibition of viability [5] 44% | viability decrease (inhibition) [6] 34.9% | viability decrease (inhibition) [7] 16.5% | inhibition [13] 12.9% | outcome [17]

CN(Cc1cnc2nc(N)nc(N)c2n1)c1ccc(C(=O)N[C@@H](CCC(=O)O)C(=O)O)cc1
active: viability decrease [2] 87.8% | tube area decrease [3] 57.2% | inhibition of viability [5] 74.5% | viability decrease (inhibition) [6] 78.8% | viability decrease (inhibition) [7] 65.9%
inactive: insulin secretion stimulation [1] -1.8% | GLP1 secretion stimulation [4] 1.1% | outcome [8] | outcome [9] | outcome [10] | outcome [11] | mean signal [12] 204 | remaining activity [20] 114% | outcome [15]

CC(C)NC[C@@H](O)COc1cccc2ccccc12
inactive: insulin secretion stimulation [1] 15.3% | viability decrease [2] 6.9% | tube area decrease [3] 5.1% | GLP1 secretion stimulation [4] 3.3% | inhibition of viability [5] 0.8% | viability decrease (inhibition) [7] 13.7% | inhibition [13] 5.64% | remaining activity [20] 109%
active: viability decrease (inhibition) [6] 54.8%

C[C@H]1O[C@@H](n2cc(F)c(=O)[nH]c2=O)[C@H](O)[C@@H]1O
inactive: insulin secretion stimulation [1] -1.2% | viability decrease [2] 29.5% | tube area decrease [3] 22.2% | GLP1 secretion stimulation [4] -2.6% | viability decrease (inhibition) [6] 20.6% | viability decrease (inhibition) [7] 8.35% | inhibition [13] -6.33% | outcome [17]
active: inhibition of viability [5] 59.6%

COc1cc2c(cc1OC)-c1cc(=Nc3c(C)cc(C)cc3C)n(C)c(=O)n1CC2
active: viability decrease [2] 91.5% | inhibition of viability [5] 71.2% | viability decrease (inhibition) [6] 120% | viability decrease (inhibition) [7] 66.5%
inactive: insulin secretion stimulation [1] 1.3% | tube area decrease [3] -11.8% | GLP1 secretion stimulation [4] 12.7% | outcome [8] | outcome [9] | outcome [10] | outcome [11] | remaining activity [20] 110%

CCOc1ccc2nc3cc(N)ccc3c(N)c2c1
inactive: insulin secretion stimulation [1] 3.5% | GLP1 secretion stimulation [4] 8.6% | viability decrease (inhibition) [7] 47.2% | outcome [8] | outcome [9] | outcome [10] | outcome [11] | red/green cell ratio (normalised) [19] 1.04
active: viability decrease [2] 81.2% | tube area decrease [3] 73.3% | inhibition of viability [5] 70.6% | viability decrease (inhibition) [6] 121%
0.62: normalised cell number [19, 21]
0.65: normalised cell number [19, 22]

CCCCC(=O)O[C@]1(C(=O)CO)[C@@H](C)C[C@H]2[C@@H]3CCC4=CC(=O)C=C[C@]4(C)[C@@]3(F)[C@@H](O)C[C@@]21C
inactive: insulin secretion stimulation [1] -4.4% | viability decrease [2] -106% | tube area decrease [3] 2.4% | GLP1 secretion stimulation [4] 8.1% | inhibition of viability [5] 12.9% | viability decrease (inhibition) [6] -0.4% | viability decrease (inhibition) [7] 11% | inhibition [13] -3.61% | outcome [14]

NC(N)=N/N=C/c1c(Cl)cccc1Cl
active: viability decrease [2] 60% | inhibition of viability [5] 80.7% | viability decrease (inhibition) [6] 99.6%
inactive: insulin secretion stimulation [1] -0.5% | tube area decrease [3] 18.2% | GLP1 secretion stimulation [4] 2.1% | viability decrease (inhibition) [7] 45.4% | inhibition [13] 14% | remaining activity [20] 99.1%
